Assay results reported in article PMC11062922 (Nature Chemical Biology, 2023).
Where two headings read alike, the source gives them in different places.

Assays:
Design in all cases: species or system human, MV4-11 + K-562 + COLO205 + SK-N-BE2 + OVCAR-8
[1] = tested on: ADRBK1; details: read-out: apparent Kd, n = 1
[2] = tested on: AKT2; details: read-out: apparent Kd, n = 1
[3] = tested on: CDK4; details: read-out: apparent Kd, n = 1
[4] = tested on: CDK6; details: read-out: apparent Kd, n = 1
[5] = tested on: PIP4K2C; details: read-out: apparent Kd, n = 1
[6] = tested on: RIOK2; details: read-out: apparent Kd; compound concentrations:100 nM and 1000 nM (sheet 'Samples'); n = 1
[7] = tested on: ERBB3; details: read-out: apparent Kd; compound concentrations:100 nM and 1000 nM (sheet 'Samples'); n = 1
[8] = tested on: ADK; details: read-out: apparent Kd, n = 1
[9] = tested on: ADCK3; details: read-out: apparent Kd; compound concentrations: 100 nM and 1000 nM (sheet 'Samples'), CATDS: 0.21121986416857899; n = 1
[10] = tested on: RIPK2; details: read-out: apparent Kd; compound concentrations: 100 nM and 1000 nM (sheet 'Samples'), CATDS: 0.926895955727292; n = 1
[11] = tested on: RIPK3; details: read-out: apparent Kd; compound concentrations: 100 nM and 1000 nM (sheet 'Samples'), CATDS: 0.31380158399753799; n = 1
[12] = tested on: ADCK5; details: read-out: apparent Kd; compound concentrations:100 nM and 1000 nM (sheet 'Samples'); n = 1
[13] = tested on: GSK3A; details: read-out: apparent Kd; compound concentrations:100 nM and 1000 nM (sheet 'Samples'); n = 1
[14] = tested on: COX5A; details: read-out: apparent Kd, n = 1
[15] = tested on: AKT1; details: read-out: apparent Kd; compound concentrations: 100 nM and 1000 nM (sheet 'Samples'), CATDS: 5.9095519599072298E-2; n = 1
[16] = tested on: AKT3; details: read-out: apparent Kd; compound concentrations: 100 nM and 1000 nM (sheet 'Samples'), CATDS: 5.2731999581220101E-2; n = 1
[17] = tested on: CDK17; details: read-out: apparent Kd; compound concentrations: 100 nM and 1000 nM (sheet 'Samples'), CATDS: 5.5041868266542698E-2; n = 1
[18] = tested on: CDKL5; details: read-out: apparent Kd; compound concentrations: 100 nM and 1000 nM (sheet 'Samples'), CATDS: 5.3023462381207802E-2; n = 1
[19] = tested on: CSNK1A1; details: read-out: apparent Kd; compound concentrations: 100 nM and 1000 nM (sheet 'Samples'), CATDS: 5.2392632468863803E-2; n = 1
[20] = tested on: MAP2K1; details: read-out: apparent Kd; compound concentrations: 100 nM and 1000 nM (sheet 'Samples'), CATDS: 5.50231746712945E-2; n = 1
[21] = tested on: MAP2K2; details: read-out: apparent Kd; compound concentrations: 100 nM and 1000 nM (sheet 'Samples'), CATDS: 7.31538140973165E-2; n = 1
[22] = tested on: MET; details: read-out: apparent Kd; compound concentrations: 100 nM and 1000 nM (sheet 'Samples'), CATDS: 5.0838558886591501E-2; n = 1
[23] = tested on: NNT; details: read-out: apparent Kd; compound concentrations: 100 nM and 1000 nM (sheet 'Samples'), CATDS: 6.8732534109556695E-2; n = 1
[24] = tested on: NQO1; details: read-out: apparent Kd; compound concentrations: 100 nM and 1000 nM (sheet 'Samples'), CATDS: 6.20542756151947E-2; n = 1
[25] = tested on: PRKAG2; details: read-out: apparent Kd; compound concentrations: 100 nM and 1000 nM (sheet 'Samples'), CATDS: 6.3549748711714801E-2; n = 1
[26] = tested on: RAB6A;RAB6B; details: read-out: apparent Kd; compound concentrations: 100 nM and 1000 nM (sheet 'Samples'), CATDS: 6.9234988104968295E-2; n = 1
[27] = tested on: VDAC3; details: read-out: apparent Kd; compound concentrations: 100 nM and 1000 nM (sheet 'Samples'), CATDS: 6.3375606463047907E-2; n = 1
[28] = tested on: EPHA7; details: read-out: apparent Kd; compound concentrations:100 nM and 1000 nM (sheet 'Samples'); n = 1
[29] = tested on: PIK3CB; details: read-out: apparent Kd; compound concentrations:100 nM and 1000 nM (sheet 'Samples'); n = 1
[30] = tested on: CDK10; details: read-out: apparent Kd; compound concentrations: 100 nM and 1000 nM (sheet 'Samples'), CATDS: 0.80077145880212897; n = 1
[31] = tested on: PRKAA2; details: read-out: apparent Kd; compound concentrations: 100 nM and 1000 nM (sheet 'Samples'), CATDS: 0.26734267999924899; n = 1
[32] = compound concentrations:100 nM and 1000 nM (sheet 'Samples')

CC(=O)c1c(C)c2cnc(Nc3ccc(N4CCNCC4)cn3)nc2n(C2CCCC2)c1=O [PFE-PKIS_32]
potency estimated from few doses [1, 32]: 1170 nM | potency estimated from few doses [2, 32]: 1960 nM | potency estimated from few doses ([3]; compound concentrations: 100 nM and 1000 nM (sheet 'Samples'), CATDS: 0.36803542167658398): 118 nM | potency estimated from few doses [4, 32]: 82.3 nM | potency estimated from few doses [5, 32]: 1610 nM | potency estimated from few doses [6]: 2040 nM

CCc1cc(Nc2nccc(-c3c(-c4ccc(OC)c(C(=O)Nc5c(F)cccc5F)c4)nc4ccccn34)n2)c(OC)cc1N1CCC(N2CCN(S(C)(=O)=O)CC2)CC1 [GSK1904529]
potency estimated from few doses [1, 32]: 2030 nM | potency estimated from few doses [4, 32]: 2370 nM | potency estimated from few doses [7]: 1360 nM | potency estimated from few doses [6]: 2220 nM

CC(=O)N[C@@H](Cc1ccc(OP(=O)(O)O)cc1)C(=O)N[C@H]1CCC(=O)N2CCC[C@@H](C(=O)NCc3ccc(O)cc3)N2C1=O [RO0324381-000]
potency estimated from few doses [8, 32]: 1270 nM

CC(C)S(=O)(=O)c1ccc2nccc(Nc3ccc4scnc4c3)c2c1 [GSK872]
potency estimated from few doses [9]: 483 nM | potency estimated from few doses [10]: 2.51 nM | potency estimated from few doses [11]: 70.7 nM

O=C(Nc1n[nH]c2nc(-c3nccs3)c(Br)cc12)C1CCCC1 [SB-742609]
potency estimated from few doses [12]: 1310 nM | potency estimated from few doses [3, 32]: 1110 nM | potency estimated from few doses [13]: 519 nM

O=C(Nc1cccc(-c2nn3ccccc3c2-c2ccnc(Nc3cccc(C(F)(F)F)c3)n2)c1)c1c(F)cccc1F [GSK292658A]
potency estimated from few doses ([8]; compound concentrations: 100 nM and 1000 nM (sheet 'Samples'), CATDS: 0.51902262396373799): 1330 nM | potency estimated from few doses ([14]; compound concentrations: 100 nM and 1000 nM (sheet 'Samples'), CATDS: 0.48232246819666902): 1540 nM

N#Cc1c(NC(=O)CN2CCOCC2)sc2c1CCCC2.O=C(O)C(=O)O [SB-657836-AAA]
potency estimated from few doses ([1]; compound concentrations: 100 nM and 1000 nM (sheet 'Samples'), CATDS: 5.9509771658031299E-2): 1680 nM | potency estimated from few doses [15]: 1700 nM | potency estimated from few doses ([2]; compound concentrations: 100 nM and 1000 nM (sheet 'Samples'), CATDS: 5.77170152352365E-2): 1790 nM | potency estimated from few doses [16]: 2170 nM | potency estimated from few doses [17]: 1970 nM | potency estimated from few doses ([4]; compound concentrations: 100 nM and 1000 nM (sheet 'Samples'), CATDS: 5.9987442985443201E-2): 1650 nM | potency estimated from few doses [18]: 2140 nM | potency estimated from few doses [19]: 2200 nM | potency estimated from few doses [20]: 1980 nM | potency estimated from few doses [21]: 1150 nM | potency estimated from few doses [22]: 2370 nM | potency estimated from few doses [23]: 1280 nM | potency estimated from few doses [24]: 1550 nM | potency estimated from few doses ([5]; compound concentrations: 100 nM and 1000 nM (sheet 'Samples'), CATDS: 5.5359350052651503E-2): 1950 nM | potency estimated from few doses [25]: 1480 nM | potency estimated from few doses [26]: 1260 nM | potency estimated from few doses [27]: 1490 nM

O=c1cc(N2CCOCC2)nc2n(Cc3ccccc3F)ccn12 [GSK2297428A]
potency estimated from few doses [1, 32]: 1690 nM | potency estimated from few doses [14, 32]: 1300 nM | potency estimated from few doses [28]: 1660 nM | potency estimated from few doses [29]: 385 nM

CS(=O)(=O)Nc1ccc(-c2ccc3c(NC(=O)C4CC4)n[nH]c3c2)cc1 [SB-742865]
potency estimated from few doses ([1]; compound concentrations: 100 nM and 1000 nM (sheet 'Samples'), CATDS: 0.24933386454831599): 1840 nM | potency estimated from few doses [30]: 107 nM | potency estimated from few doses [31]: 1440 nM
